# Reference: ChEMBL document CHEMBL3988442, “University of Dundee, Small-Polar-MMV Screening Library” (2021)
# In all, about 69,000 compounds went through this assay and about 950 (1.4%) showed an effect of 50% or more. For the sample, strong results were picked, then their nearest neighbours and some compounds at random.
# Test system: Mycobacterium tuberculosis
# Test: Cornell M. t heat shock assay; further: in the data most compounds retested in dose-response had high values
# Type: functional, organism-based
# Design: dose or concentration left out as unconfirmed
row,Structure (SMILES),Percent Effect [%]
1,COc1nn(C)c2c1CCCN(C(=O)c1cccc(C)n1)C2.O=C(O)C(F)(F)F,26.28
2,O[C@@H]1CN(CC2=Cc3cc(Cl)ccc3OC2)CC[C@H]1N1CCCCCC1,85.47
3,Cn1nc(CN2CCCN(C3CCCC3)CC2)c2c(Cl)cccc21,57.91
4,COc1ccc(CN2CC(=O)N(c3ccc(C)cc3)CC2C)cc1O (stereo not drawn),-4.116
5,Fc1ccccc1-c1nc(CNCCn2cccn2)cs1,20.44
6,O=C(NCc1ccccn1)[C@@]12CCO[C@@H]1CCN(Cc1ccccn1)C2.O=C(O)C(F)(F)F.O=C(O)C(F)(F)F.O=C(O)C(F)(F)F,19.83
7,Cc1nn(C)c2nc(-c3ccccn3)nc(NC[C@@H]3CCCO3)c12,93.55
8,Cc1nn(C)c(C)c1S(=O)(=O)N1CC[C@H]2O[C@@H](C)C[C@H]2C1.O=C(O)C(F)(F)F,4.759
9,CSc1ccc(C(=O)N2CC(=O)N(Cc3ccccc3)CC(O)C2)cc1 (stereo not drawn),28.35
10,COCCN(C/C=C/c1ccccc1)Cc1ncc[nH]1,14.48
11,O=C(NC1CC1)c1ccc2ccc(N3CCN(CC4CC4)CC3)n2c1,38.85
12,CC(=O)c1ccc(NC(=O)NC(C(=O)N(C)C)C(C)C)cc1 (stereo not drawn),30.77
13,CC(C)COc1ccccc1C(N)CC(C)C (stereo not drawn),-26.57
14,Nc1ncc2c(n1)CN(C1CCCC1)C2=O,101.8
15,c1ccc(COC2CCN(c3cncc(-n4cccn4)n3)CC2)cc1,53.35
16,Cc1cc(N[C@@H](CO)c2ccccc2)n2nc(C)c(C)c2n1,11.1
17,I.c1ccc(Sc2ccc3c(c2)OCO3)c(CNC2=NCCN2)c1,5.756
18,CCOCC(=O)Nc1cccnc1-n1ccnc1C,3.015
19,COc1ccc(C[C@H]2CN(Cc3ccoc3)CC[C@H]2OC)cc1.O=C(O)C(F)(F)F,23.61
20,CC[C@H]1CN2CC[C@H]1C[C@@H]2CNC(=O)Nc1ccc(Br)cc1,4.849
21,CCCS(=O)(=O)N1CC(=O)N(CCCc2ccccc2)CC(O)C1 (stereo not drawn),-29.16
22,Cc1csc(N(C)C(=O)C(c2c(F)cccc2Cl)N(C)C)n1 (stereo not drawn),16.08
23,Cn1ccc(C(=O)N2CCC3(CCN3c3ncccn3)C2)n1.O=C(O)C(F)(F)F (stereo not drawn),24.82
24,CN(C)CCN1CCC2(CC1)CN(Cc1cccnc1)C(=O)CO2.O=C(O)C(F)(F)F.O=C(O)C(F)(F)F.O=C(O)C(F)(F)F,8.81

row,Structure (SMILES),Percent Effect [%]
1,CC(C)(C)c1cc(CN2C[C@@H]3CC[C@H](C2)N(Cc2ccccn2)C3)n[nH]1,82.46
2,COc1ccccc1N1CCN(Cc2ncc(C)c(OC)c2C)CC1=O,18.05
3,CCCc1nc(CNC(=O)Cc2csc(C)n2)cs1,8.263
4,COCCN(C)c1ccc(NCc2cccnc2)nc1,21.66
5,Cc1nc(C2(O)CCCNCC2)sc1CCOc1ccccc1F.Cl (stereo not drawn),-4.166
6,CC(NCc1ccc(OCc2nccn2C)cc1)c1cccnc1 (stereo not drawn),-26.18
7,O=C(CN1CCCC1Cn1cncn1)Nc1cccnc1 (stereo not drawn),62.16
8,O=C(O)C(F)(F)F.O=C(c1cnccn1)N1C[C@@H]2C[C@@H](c3nc(C4CC4)cs3)O[C@@H]2C1,1.274
9,Cc1cc(-c2cnn(CCNC(=O)c3cc[nH]n3)c2C2CC2)on1,53.69
10,COc1ccc(C)cc1CN1CCCC1c1noc(C2CC2)n1 (stereo not drawn),82.36
11,O=C(Nc1c(N2CCCC2)cccc1N1CCCC1)c1ccccn1,104.6
12,CCN1CCOCC12CCN(C(=O)C1CCCC1)CC2.O=C(O)C(F)(F)F,-1.07
13,COc1ccc(CN2C[C@@H]3OCCN(CCN(C)C)[C@@H]3C2)cc1.O=C(O)C(F)(F)F.O=C(O)C(F)(F)F.O=C(O)C(F)(F)F,-21.44
14,CO[C@@H]1CCN(S(=O)(=O)c2cccnc2)[C@@H]2CN(CC3CC3)C[C@@H]21.O=C(O)C(F)(F)F.O=C(O)C(F)(F)F,-1.199
15,Cc1noc(C)c1CN1CCC2(CC1)C(c1cnn(C)c1)CC(=O)N2C.O=C(O)C(F)(F)F (stereo not drawn),38.42
16,O=C(O)C(F)(F)F.O=C(c1cc(C2CC2)on1)N1C[C@@H]2COC[C@]2(COc2cccnc2)C1,24.08
17,CC(C)Cc1cc(C(=O)NC(C)(C)c2nnc(N)s2)n(C)n1,18.34
18,COc1c(CNC2CCSc3ccc(F)cc32)c(C)nn1C.Cl (stereo not drawn),15.14
19,CC(C)c1cc(CN2CCNCC2)no1,100.9
20,O=C(O)C(F)(F)F.O=C(O)C(F)(F)F.O=C(c1cccc(F)c1)N1CCN2C[C@H](OCc3cccnc3)C[C@H]2C1,-1.159
21,Cc1nc(-c2ccc(Cl)cc2)n(CC(=O)NC(C)C)c(=O)c1CCO,47.89
22,COCCN1CCCC1c1ccnc(-c2ccccc2)n1 (stereo not drawn),20.75
23,CN(C)c1nc2c(c(N3CCc4ccccc4C3)n1)CCNC2,101.7
24,CN(C)CC(=O)N1CCC2(CC1)CN(c1ccsc1)C(=O)CO2.O=C(O)C(F)(F)F,-14.58

row,Structure (SMILES),Percent Effect [%]
1,Cc1nc(C2(O)CCCNCC2)sc1CCOc1ccc(F)c(F)c1.Cl (stereo not drawn),-9.071
2,CC(C)c1ncc2c(n1)CN(Cc1noc(-c3ccccc3)n1)CC2,59.47
3,O=C(CN1CCOC(CNc2cccnn2)C1)N1CCCCC1 (stereo not drawn),57.16
4,O=C(c1ccccc1)N1CC[C@H]2C[C@@H](c3nnc(C4CC4)o3)O[C@@H]2C1,48.55
5,O=C(O)C(F)(F)F.c1ncn(Cc2cnc3n2CCN(Cc2ccsc2)CC3)n1,-8.028
6,CCN1CC(C)(C)CN(C(=O)CCc2ccccc2)CC1=O,22.76
7,Cc1csc(NC(=O)c2cnc(C3CCNCC3)cn2)n1.Cl,-24.76
8,CCOc1cccc2c1OCC(=O)N(c1ccc3c(c1)OCO3)C2,-8.154
9,O=C(Nc1ccccn1)c1nc(N2CCCC2)ncc1Cl,-2.485
10,CC(C)C(=O)N1CCN(C(=O)c2cc(C(C)C)on2)[C@H]2CS(=O)(=O)C[C@H]21,-10.22
11,Fc1cnc(N2CCO[C@H]3[C@H](OCC4CCOCC4)CC[C@@H]32)nc1.O=C(O)C(F)(F)F,47.96
12,Cc1nc(CN2CCO[C@H]3[C@@H](OCc4cccnc4)CC[C@@H]32)cs1.O=C(O)C(F)(F)F.O=C(O)C(F)(F)F,-27.98
13,CCOC(=O)N1CCN(C(=O)c2cc(-c3ccccc3F)on2)CC1,9.54
14,COC[C@]12COC[C@H]1CN(Cc1ccc3c(c1)OCO3)C2.O=C(O)C(F)(F)F,-2.808
15,FC(F)(F)c1ccc2nc([C@H]3CCN(C4CCCCC4)C3)[nH]c2c1,60.59
16,CC(C)Cc1cc(NC(=O)c2ccncc2)n(C)n1,18.34
17,O=C(O)c1ccc2c(CN3CCOCC3)c[nH]c2c1,-11.23
18,CC1CN(CC2CCCC2)CCN1c1ccc2nncn2n1 (stereo not drawn),85.93
19,COCC(C)NCc1nc(-c2ccc(C)cc2)c(-c2ccccn2)[nH]1 (stereo not drawn),76.34
20,Fc1ccc(CN[C@@H]2COC[C@H]2c2ccc(F)cc2)cc1.O=C(O)CC(O)(CC(=O)O)C(=O)O,2.118
21,CN1C(=O)CCN(C(=O)C2CCCCC2)c2ccccc21,-13.68
22,Cn1ccnc1CN1CCC2(CC1)COC2.O=C(O)C(F)(F)F,6.701
23,O=C(O)C(F)(F)F.O=C(O)C(F)(F)F.O=C1[C@H]2CN(Cc3ccoc3)C[C@H]2CN1CCN1CCCC1,-10.49
24,CCc1ccc(CN2CCc3ncnc(-c4cccnc4)c3CC2)o1.O=C(O)C(F)(F)F.O=C(O)C(F)(F)F,-16.65

row,Structure (SMILES),Percent Effect [%]
1,COc1cc(CNC(c2ccccc2)c2nccn2C)cc(OC)c1 (stereo not drawn),110.9
2,Cc1ncc(CN2CCc3c(nc(-c4ccccn4)[nH]c3=O)C2)n1C,8.847
3,c1ccc(CNc2ccccc2N2CCCC2)nc1,50.65
4,c1ccc2nc(CN3CCCC3c3noc(C4CC4)n3)ccc2c1 (stereo not drawn),108.9
5,CC(C)N1CCO[C@H]2CN(C(=O)c3ccsc3)C[C@H]21.O=C(O)C(F)(F)F,-22.87
6,O=C(Nc1ccc(F)cc1)C1CCc2ccccc2N1 (stereo not drawn),1.641
7,Cc1sc2nc(CCN)nc(N3CCN(S(C)(=O)=O)CC3)c2c1C,12.46
8,CCOc1ncccc1NC(=O)c1sccc1C,102.4
9,NC1(c2nc(-c3cccs3)cc(=O)[nH]2)CCCC1,-25.86
10,CSc1[nH]nc(NC(=O)c2ccccc2)c1C#N,-4.998
11,C[S+]([O-])c1nncn1CC(=O)c1ccc(Br)cc1 (stereo not drawn),11.9
12,CN1CCCC1c1cccc(Cc2ccc(F)cc2)n1 (stereo not drawn),24.93
13,COc1cccc(CN2CC(O)CN(S(C)(=O)=O)CC2=O)c1OC (stereo not drawn),29.18
14,O=C(CN1CCOC(Cn2cccn2)C1)NCc1cccs1 (stereo not drawn),-0.5047
15,Cc1nn(C)c2nc(N(Cc3ccccn3)CC3CCCO3)sc12 (stereo not drawn),-20.31
16,COc1cccc(Cn2c(C3CCNCC3)cc3cccnc32)c1.Cl,0.437
17,CN1CCN(Cn2nc(-c3cccs3)ccc2=O)CC1,6.699
18,O=C(O)C(F)(F)F.O=C(O)C(F)(F)F.OCCN1CC2(CCN(CC3CC3)CC2)c2ccccc21,-22.04
19,COc1c(CNC(c2ccc(F)cc2)c2nccn2C)c(C)nn1C (stereo not drawn),-11.67
20,Cc1noc(CS(=O)(=O)C(C)C(=O)N(C)c2ccccc2)n1 (stereo not drawn),6.585
21,COc1ccc(CNC(C)c2ccccc2Cl)c(OC)c1OC.Cl (stereo not drawn),-26.61
